Laboratory results reported in publication PMC5540273 (PLoS ONE, 2017).

Legend:
Details in all cases: concentration: 1 μM, replicates: in singlicate; n = 1
LYN = tested on: LYN
LZK = tested on: T1, LZK
T1 construct: gene MAP3K13

MAK = tested on: MAK
MAP3K15 = tested on: MAP3K15
MAP3K1 = tested on: MAP3K1
MAP3K2 = tested on: MAP3K2
MAP3K3 = tested on: MAP3K3
MAP3K4 = tested on: MAP3K4
MAP4K2 = tested on: MAP4K2
MAP4K3 = tested on: MAP4K3
MAP4K4 = tested on: MAP4K4
MAP4K5 = tested on: MAP4K5
MAPKAPK2 = tested on: MAPKAPK2
MAPKAPK5 = tested on: MAPKAPK5
MARK1 = tested on: MARK1
MARK2 = tested on: MARK2
MARK3 = tested on: MARK3
MARK4 = tested on: MARK4
MAST1 = tested on: MAST1
MEK1 = tested on: T2, MEK1
T2 construct: gene MAP2K1
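Further: KINOMEscan kinase panel screen.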

Question: `Cc1cccc(-c2nc(Nc3cccc(C(N)=O)c3)c3ccccc3n2)n1` [GW876019] was tested. Which “%Inh” value (LYN) did it give?
Answer: The value was 0%.

Question: What about the “%Inh” value (LZK) of the same compound?
Answer: Its value is 0%.

Question: What about the “%Inh” value (MAK) of the same compound?
Answer: The value was 0%.

Question: What about the “%Inh” value (MAP3K15) of the same compound?
Answer: Its value is 0%.

Question: And the “%Inh” value (MAP3K1)?
Answer: The value was 3%.

Question: What about the “%Inh” value (MAP3K2) of the same compound?
Answer: The value was 0%.

Question: And the “%Inh” value (MAP3K3)?
Answer: The value was 26%.

Question: What about the “%Inh” value (MAP3K4) of the same compound?
Answer: The value was 0%.

Question: What about the “%Inh” value (MAP4K2) of the same compound?
Answer: The value was 0%.

Question: And the “%Inh” value (MAP4K3)?
Answer: The value was 0%.

Question: What about the “%Inh” value (MAP4K4) of the same compound?
Answer: Its value is 0%.

Question: And the “%Inh” value (MAP4K5)?
Answer: Its value is 0%.

Question: And the “%Inh” value (MAPKAPK2)?
Answer: Its value is 0%.

Question: And the “%Inh” value (MAPKAPK5)?
Answer: The value was 0%.

Question: And the “%Inh” value (MARK1)?
Answer: The value was 0%.

Question: What about the “%Inh” value (MARK2) of the same compound?
Answer: The value was 0%.

Question: What about the “%Inh” value (MARK3) of the same compound?
Answer: The value was 45%.

Question: And the “%Inh” value (MARK4)?
Answer: The value was 0%.

Question: What about the “%Inh” value (MAST1) of the same compound?
Answer: Its value is 11%.

Question: What about the “%Inh” value (MEK1) of the same compound?
Answer: The value was 97.2%.

Question: Which results are given for `COc1cc2nccc(Nc3ccc(NC(=O)c4ccc(C)cc4)c(O)c3)c2cc1OC.Cl` [GW440132]?
Answer: %Inh (LYN): 28%; %Inh (LZK): 0%; %Inh (MAK): 13%; %Inh (MAP3K15): 13%; %Inh (MAP3K1): 10%; %Inh (MAP3K2): 9%; %Inh (MAP3K3): 0%; %Inh (MAP3K4): 2%; %Inh (MAP4K2): 0%; %Inh (MAP4K3): 8%; %Inh (MAP4K4): 0%; %Inh (MAP4K5): 3%; %Inh (MAPKAPK2): 8%; %Inh (MAPKAPK5): 0%; %Inh (MARK1): 0%; %Inh (MARK2): 0%; %Inh (MARK3): 0%; %Inh (MARK4): 14%; %Inh (MAST1): 0%; %Inh (MEK1): 8%

Question: Which results are given for `C[C@@H]1CCCCN1c1cc(-c2ccc3c(N)n[nH]c3c2)nc(N)n1` [GSK2258759]?
Answer: %Inh (LYN): 0%; %Inh (LZK): 0%; %Inh (MAK): 22%; %Inh (MAP3K15): 0%; %Inh (MAP3K1): 0%; %Inh (MAP3K2): 0%; %Inh (MAP3K3): 0%; %Inh (MAP3K4): 0%; %Inh (MAP4K2): 0%; %Inh (MAP4K3): 1%; %Inh (MAP4K4): 0%; %Inh (MAP4K5): 0%; %Inh (MAPKAPK2): 4%; %Inh (MAPKAPK5): 0%; %Inh (MARK1): 0%; %Inh (MARK2): 0%; %Inh (MARK3): 0%; %Inh (MARK4): 0%; %Inh (MAST1): 0%; %Inh (MEK1): 27%

Question: How did the “%Inh” value (LYN) turn out when `CS(=O)(=O)c1ccc(-c2nc3n(c2-c2ccncc2)CCC3)cc1` [SKF-105942] was run?
Answer: The value was 3%.

Question: And the “%Inh” value (LZK)?
Answer: The value was 0%.

Question: And the “%Inh” value (MAK)?
Answer: The value was 25%.

Question: What about the “%Inh” value (MAP3K15) of the same compound?
Answer: Its value is 0%.

Question: And the “%Inh” value (MAP3K1)?
Answer: The value was 0%.

Question: And the “%Inh” value (MAP3K2)?
Answer: Its value is 3%.

Question: And the “%Inh” value (MAP3K3)?
Answer: Its value is 0%.

Question: And the “%Inh” value (MAP3K4)?
Answer: Its value is 35%.

Question: What about the “%Inh” value (MAP4K2) of the same compound?
Answer: The value was 0%.

Question: And the “%Inh” value (MAP4K3)?
Answer: The value was 2%.

Question: What about the “%Inh” value (MAP4K4) of the same compound?
Answer: Its value is 0%.

Question: What about the “%Inh” value (MAP4K5) of the same compound?
Answer: The value was 0%.

Question: And the “%Inh” value (MAPKAPK2)?
Answer: The value was 36%.

Question: What about the “%Inh” value (MAPKAPK5) of the same compound?
Answer: The value was 0%.

Question: And the “%Inh” value (MARK1)?
Answer: Its value is 0%.

Question: And the “%Inh” value (MARK2)?
Answer: Its value is 0%.

Question: What about the “%Inh” value (MARK3) of the same compound?
Answer: The value was 0%.

Question: What about the “%Inh” value (MARK4) of the same compound?
Answer: The value was 0%.

Question: And the “%Inh” value (MAST1)?
Answer: The value was 0%.

Question: And the “%Inh” value (MEK1)?
Answer: The value was 0%.

Question: Which results are given for `CN1C(=O)C(Nc2ccc(Cl)c(C(=O)O)c2)=C(c2ccc(Cl)cc2)C1=O` [SB-404290]?
Answer: %Inh (LYN): 0%; %Inh (LZK): 0%; %Inh (MAK): 0%; %Inh (MAP3K15): 45%; %Inh (MAP3K1): 16%; %Inh (MAP3K2): 21%; %Inh (MAP3K3): 12%; %Inh (MAP3K4): 9%; %Inh (MAP4K2): 21%; %Inh (MAP4K3): 0%; %Inh (MAP4K4): 0%; %Inh (MAP4K5): 0%; %Inh (MAPKAPK2): 23%; %Inh (MAPKAPK5): 12%; %Inh (MARK1): 0%; %Inh (MARK2): 27%; %Inh (MARK3): 0%; %Inh (MARK4): 13%; %Inh (MAST1): 42%; %Inh (MEK1): 0%

Question: What does the source list for `O=C(Nc1ccc2c(c1)OCO2)NC1CCN(c2ccnc(Nc3ccc(F)cc3)n2)C1` (centres unmarked) [GSK1379724]?
Answer: %Inh (LYN): 0%; %Inh (LZK): 0%; %Inh (MAK): 0%; %Inh (MAP3K15): 0%; %Inh (MAP3K1): 11%; %Inh (MAP3K2): 6%; %Inh (MAP3K3): 0%; %Inh (MAP3K4): 40%; %Inh (MAP4K2): 0%; %Inh (MAP4K3): 0%; %Inh (MAP4K4): 8%; %Inh (MAP4K5): 0%; %Inh (MAPKAPK2): 5%; %Inh (MAPKAPK5): 0%; %Inh (MARK1): 0%; %Inh (MARK2): 0%; %Inh (MARK3): 0%; %Inh (MARK4): 0%; %Inh (MAST1): 0%; %Inh (MEK1): 0%

Question: How did the “%Inh” value (LYN) turn out when `Cc1cccc(-c2cc(Nc3ccncc3)c3ccccc3n2)n1` [GSK223675] was run?
Answer: The value was 0%.

Question: What about the “%Inh” value (LZK) of the same compound?
Answer: Its value is 0%.

Question: What about the “%Inh” value (MAK) of the same compound?
Answer: The value was 22%.

Question: What about the “%Inh” value (MAP3K15) of the same compound?
Answer: Its value is 0%.

Question: What about the “%Inh” value (MAP3K1) of the same compound?
Answer: Its value is 5%.

Question: What about the “%Inh” value (MAP3K2) of the same compound?
Answer: Its value is 0%.

Question: And the “%Inh” value (MAP3K3)?
Answer: Its value is 0%.

Question: And the “%Inh” value (MAP3K4)?
Answer: The value was 21%.

Question: What about the “%Inh” value (MAP4K2) of the same compound?
Answer: The value was 0%.

Question: And the “%Inh” value (MAP4K3)?
Answer: Its value is 0%.

Question: And the “%Inh” value (MAP4K4)?
Answer: The value was 0%.

Question: What about the “%Inh” value (MAP4K5) of the same compound?
Answer: The value was 0%.

Question: What about the “%Inh” value (MAPKAPK2) of the same compound?
Answer: Its value is 13%.

Question: What about the “%Inh” value (MAPKAPK5) of the same compound?
Answer: The value was 0%.

Question: And the “%Inh” value (MARK1)?
Answer: The value was 0%.

Question: What about the “%Inh” value (MARK2) of the same compound?
Answer: Its value is 0%.

Question: And the “%Inh” value (MARK3)?
Answer: The value was 0%.

Question: What about the “%Inh” value (MARK4) of the same compound?
Answer: The value was 0%.

Question: What about the “%Inh” value (MAST1) of the same compound?
Answer: The value was 0%.

Question: And the “%Inh” value (MEK1)?
Answer: The value was 0%.
